{"source": "the OligoGym collection"}
{"target": "LGALS7B", "experiment": "pooled miR-30 sensor sort-seq; sequence = guide strand", "details": "shRNA"}
{"sequence": "TTGAAGACCACCTCCGACGTGT", "sensor-assay potency score (higher = more potent)": 0.725}
{"sequence": "TGAAGCCGTCGTCTGACGCGAT", "sensor-assay potency score (higher = more potent)": -0.633}
{"sequence": "ATGATGAGCACCTCGAAGGGCT", "sensor-assay potency score (higher = more potent)": -0.649}
{"sequence": "TTGGGAGGAACCAAGCCGCGAA", "sensor-assay potency score (higher = more potent)": -0.897}
{"sequence": "TGAAATGCAGGGCGGCATCGGA", "sensor-assay potency score (higher = more potent)": -1.07}
{"sequence": "ATTGGGAGGAACCAAGCCGCGA", "sensor-assay potency score (higher = more potent)": -1.73}
{"sequence": "TGCTGTTGAAGACCACCTCCGA", "sensor-assay potency score (higher = more potent)": -0.584}
{"target": "LHCGR", "experiment": "pooled miR-30 sensor sort-seq; sequence = guide strand", "details": "shRNA"}
{"sequence": "TTACTGTGCTTTCACATTGTTT", "sensor-assay potency score (higher = more potent)": -1.55}
{"sequence": "TTATTTGATCCAGTGAAGCCAT", "sensor-assay potency score (higher = more potent)": -0.633}
{"sequence": "TAATCGCAGCTTTTGGTCCAGG", "sensor-assay potency score (higher = more potent)": -1.08}
{"sequence": "TTCACTTTCCTTACTGTGCTTT", "sensor-assay potency score (higher = more potent)": 0.168}
{"sequence": "TAAGCTGAAAAATCTTTCCTTC", "sensor-assay potency score (higher = more potent)": 0.265}
{"sequence": "TTGGTAGCCATTAATTCTGGGT", "sensor-assay potency score (higher = more potent)": -0.032}
{"sequence": "TCCATTGTGCATCTTCTCCAGA", "sensor-assay potency score (higher = more potent)": -0.921}
{"sequence": "TTTGGTGGAAGAAATATCCAAG", "sensor-assay potency score (higher = more potent)": -0.193}
{"sequence": "TTGACAAATGTTTCTCTTGATG", "sensor-assay potency score (higher = more potent)": -1.44}
{"sequence": "TAGTCGAGTGAGACCGGCCGTG", "sensor-assay potency score (higher = more potent)": -0.508}
{"sequence": "TATAGTTTGAGTGTTACAGATT", "sensor-assay potency score (higher = more potent)": -0.877}
{"sequence": "TAACTCAGCACATTTGTAGTGT", "sensor-assay potency score (higher = more potent)": 0.247}
{"target": "LHFPL3", "experiment": "pooled miR-30 sensor sort-seq; sequence = guide strand", "details": "shRNA"}
{"sequence": "TTTACTTCATCTGAGTCCCAGC", "sensor-assay potency score (higher = more potent)": -0.606}
{"sequence": "TATCTTGTACACAGTGGCCGTG", "sensor-assay potency score (higher = more potent)": -0.302}
{"sequence": "TAGCCTATAATATTACACGTGA", "sensor-assay potency score (higher = more potent)": -0.577}
{"sequence": "TTAAACAGAACACAGACTTGGT", "sensor-assay potency score (higher = more potent)": 0.0174}
{"sequence": "TACATGTTAACTCTAGAGCATT", "sensor-assay potency score (higher = more potent)": -1.25}
{"sequence": "TACTTGTCTGTCTTTTCTCCAC", "sensor-assay potency score (higher = more potent)": -0.0892}
{"sequence": "TAAAATAGGAATGTGGTCCTAA", "sensor-assay potency score (higher = more potent)": 0.497}
{"sequence": "TTAGTTGTTAACTACTTCCAGA", "sensor-assay potency score (higher = more potent)": -0.755}
{"sequence": "TAATCCATGATCACATCTCTTT", "sensor-assay potency score (higher = more potent)": -0.691}
{"sequence": "ATATCTTGTACACAGTGGCCGT", "sensor-assay potency score (higher = more potent)": -1.29}
{"sequence": "TTTTACTTCATCTGAGTCCCAG", "sensor-assay potency score (higher = more potent)": 0.0126}
{"sequence": "TTAGCTTGTGTTCATTCTCAGG", "sensor-assay potency score (higher = more potent)": -1.28}
{"target": "LHFPL4", "experiment": "pooled miR-30 sensor sort-seq; sequence = guide strand", "details": "shRNA"}
{"sequence": "TGGATGAAGACCACCACGTTGA", "sensor-assay potency score (higher = more potent)": -0.905}
{"sequence": "AAAATCTTTGTTCTCCGGCTTG", "sensor-assay potency score (higher = more potent)": -0.289}
{"sequence": "TAGTGCTCGTGGTAGAGCTTGG", "sensor-assay potency score (higher = more potent)": -0.315}
{"sequence": "AAGTCGGTGAAGGAGCCCCGGC", "sensor-assay potency score (higher = more potent)": -1.53}
{"sequence": "TTGTAGACCGTAGCCGTGTTGC", "sensor-assay potency score (higher = more potent)": -0.989}
{"sequence": "TCCGCATGTAGTGCTCGTGGTA", "sensor-assay potency score (higher = more potent)": -1.39}
{"sequence": "AAATCTTTGTTCTCCGGCTTGA", "sensor-assay potency score (higher = more potent)": -0.165}
{"sequence": "TTCCGCATGTAGTGCTCGTGGT", "sensor-assay potency score (higher = more potent)": -0.829}
